The supplement of paper PMC5919970
Structures can show the parent of a compound that is named as a salt. Whole data set: some 2,000 compounds, median “fractional viability relative to vehicle” near 0.91, cut for the lowest 2% near 0.045. The list comes from a sample in which the lowest values are over-represented; it also holds similar structures and randomly drawn compounds.

Tested on: TYKNU
Assay: fractional viability relative to vehicle; TYKNU is a high-grade serous ovarian cancer line; higher = less growth inhibition
Details: 72 h
How it was run: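 TYKNU control cells or lentiCRISPRv2 knockout derivatives were seeded at 500 cells per well into drug-stamped 384-well plates holding a ~2100-compound library at 2 or 10 μM, in duplicate. Cells were grown at 37 °C in 5% CO2 in RPMI 1640 with 10% FBS, and drug treatment lasted 72 h. Viability was read by Cell Titer Glo luminescence. Duplicate treatment wells were averaged and normalised to duplicate control wells from the same plate position.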

[1] = 2uM, genotype: DNM1L knockout (sgDNM1L #1)
[2] = 2uM, genotype: sgCTRLA1 (non-targeting control)
[3] = 10uM, genotype: DNM1L knockout (sgDNM1L #1)
[4] = 10uM, genotype: sgCTRLA1 (non-targeting control)

Compound	fractional viability [1]	fractional viability [2]	fractional viability [3]	fractional viability [4]
COc1cccc2c1C(=O)c1c(O)c3c(c(O)c1C2=O)C[C@@](O)(C(C)=O)C[C@@H]3O[C@H]1C[C@H](N)[C@H](O)[C@H](C)O1 [Daunorubicin HCl]	0.392	0.254	0.0554	0.0241
COc1cccc2c1C(=O)c1c(O)c3c(c(O)c1C2=O)C[C@@](O)(C(=O)CO)C[C@@H]3O[C@H]1C[C@H](N)[C@H](O)[C@H](C)O1 [Doxorubicin (Adriamycin)]	0.377	0.212	0.437	0.323
CC(=O)[C@]1(O)Cc2c(O)c3c(c(O)c2[C@@H](O[C@H]2C[C@H](N)[C@H](O)[C@H](C)O2)C1)C(=O)c1ccccc1C3=O [Idarubicin HCl]	0.362	0.165	0.042	0.021
Nc1cccc(S(=O)(=O)N2CCCN(S(=O)(=O)c3ccc4c(c3)OCCO4)CC2)c1	0.767	0.995	0.742	0.647
NCCCCCNCC12CC3CC(CC(C3)C1)C2 [IEM 1754 dihydrobroMide]	0.967	0.972	0.91	0.898
CC(=O)Oc1cc2c(s1)CCN(C(C(=O)C1CC1)c1ccccc1F)C2 (configuration not stated) [Prasugrel]	1.14	1.21	0.897	1.08
C[C@@H]1COCCN1c1cc(C2([S@](C)(=N)=O)CC2)nc(-c2cc[nH]c3nccc2-3)n1	0.189	0.127	0.136	0.0834
CCCCCCCCCCCCCCCCn1cc[n+](Cc2ccccc2)c1C	0.134	0.104	0.0139	0.00629
Cc1nn(C)c(COc2ccc(N3CCN(S(=O)(=O)N(C)C)CC3)cc2)c1-c1cccc2c(CCCOc3cccc4ccccc34)c(C(=O)O)n(CCN3CCOCC3)c12	0.762	0.94	0.644	0.518
C[C@@H](Oc1cc(-c2cnn(C3CCNCC3)c2)cnc1N)c1c(Cl)ccc(F)c1Cl	0.669	0.73	0.128	0.126
CC[C@H]1[C@@H](O)[C@@H]2[C@H](CC[C@]3(C)[C@@H]([C@H](C)CCC(=O)O)CC[C@@H]23)[C@@]2(C)CC[C@@H](O)C[C@@H]12 [Obeticholic Acid]	0.846	0.891	0.952	0.807
CC(C)(C)C(=O)C(Oc1ccc(Cl)cc1)n1ccnc1 (configuration not stated) [Climbazole]	0.805	1.06	0.641	0.924
CC(C)(C)c1cc(C(=O)C(C#N)=NNc2cccc(Cl)c2)no1	0.783	0.936	0.57	0.583
CCc1ccc(OCc2ccccc2C(=O)Nc2ccc3nc(C)cc(N)c3c2)cc1	0.117	0.166	0.0139	0.00672
CCCC(=O)Nc1cccc(NC(=O)c2ccccc2Br)c1	1.11	1.19	0.939	1.21
COc1cc2c(cc1OC)CN(CCc1ccc(NC(=O)c3cc(OC)c(OC)cc3NC(=O)c3cnc4ccccc4c3)cc1)CC2 [Tariquidar]	0.769	1.05	0.158	0.555
Cn1c(=O)cc(N2CCC[C@@H](N)C2)n(Cc2ccccc2C#N)c1=O [Alogliptin]	0.928	0.995	0.894	1.03
Cc1ncc([N+](=O)[O-])n1CC(O)CCl (configuration not stated) [Ornidazole]	1.42	1.24	1.25	1.37
O=C(N/N=C/c1ccc([N+](=O)[O-])o1)c1ccc(O)cc1 [Nifuroxazide]	0.378	1.1	0.0463	0.0163

Compound	fractional viability [1]	fractional viability [2]	fractional viability [3]	fractional viability [4]
CCOC(=O)c1ccc(N2NC(=O)C(=Cc3ccc([N+](=O)[O-])o3)C2=O)cc1	0.944	1.26	0.872	1.02
NC(=O)N/N=C/c1ccc([N+](=O)[O-])o1 [Nitrofural]	1.34	1.13	1.26	1.2
CN(C)c1ccc(C(=C2C=CC(=[N+](C)C)C=C2)c2ccc(N(C)C)cc2)cc1 [Crystal Violet]	0.133	0.121	0.0375	0.0133
O=c1[nH]c(=O)n(C2CC(O)C(CO)O2)cc1Br (configuration not stated) [Bromodeoxyuridine (BrdU)]	0.823	0.962	0.859	0.64
Cc1nc(-c2cccnc2)sc1C(=O)Nc1ccccc1-c1cn2c(CN3CCOCC3)csc2n1	0.821	0.932	0.858	0.78
O=C(Nc1ccccc1-c1cn2c(CN3CCNCC3)csc2n1)c1cnc2ccccc2n1	0.608	0.845	0.0197	0.00961
Cn1c2ccccc2c2c3c(c4c5ccccc5n(CCC#N)c4c21)CNC3=O	0.64	1.01	0.671	0.79
Cn1cncc1[C@@](N)(c1ccc(Cl)cc1)c1ccc2c(c1)c(-c1cccc(Cl)c1)cc(=O)n2C [Tipifarnib]	0.472	0.64	0.272	0.366
Cc1nnc(C(C)C)n1C1C[C@H]2CC[C@@H](C1)N2CC[C@H](NC(=O)C1CCC(F)(F)CC1)c1ccccc1 (stereo in doubt) [Maraviroc]	0.973	1.15	0.873	1.03
Cc1cc(-c2ncc(CC(=O)Nc3ccc(-c4cnccn4)cn3)cc2C)ccn1	0.863	1.1	0.665	0.746
CC(C)c1onc(-c2c(Cl)cccc2Cl)c1COc1ccc(/C=C/c2cccc(C(=O)O)c2)c(Cl)c1	0.953	1.1	0.781	1.09
c1ccc(Cn2c(-c3ccc(OC[C@H](C4CCNCC4)n4c(-c5ccccc5)nc5ccccc54)cc3)nc3ccccc32)cc1 [Deltarasin]	0.887	0.966	0.0145	0.0132
c1cc(-c2cnn3cc(-c4ccc(OCCN5CCCCC5)cc4)cnc23)ccn1 [Dorsomorphin (Compound C)]	0.845	0.916	0.552	0.503
C/C(=N\NC(=S)N1CCC1)c1ccccn1	0.171	0.137	0.225	0.167
Fc1ccc2[nH]ccc2c1-c1nc(N2CCOCC2)c2sc(CN3CCN(CC4CC4)CC3)cc2n1	0.883	0.947	0.634	0.711
O=C(NC1CCN(CCCCC2(C(=O)NCC(F)(F)F)c3ccccc3-c3ccccc32)CC1)c1ccccc1-c1ccc(C(F)(F)F)cc1 [Lomitapide Mesylate]	0.573	0.79	0.0435	0.0328
O=C(O)c1cc(=O)c2ccccc2o1 [Chromocarb]	0.948	1.07	0.923	1.05
O=C1c2ccccc2C(=O)c2c1ccc(O)c2O [Alizarin]	0.834	1.1	0.8	1.06
CC(=O)c1cc2c(o1)C(=O)c1ccccc1C2=O [Napabucasin]	0.0305	0.0196	0.018	0.0135
